# Experimental data published in the supplement of paper PMC7411054.
# Counter-ions that a name gives are not always drawn.
# Columns and labels:
# Assay in all cases: lowest phenotypically active concentration; higher = less potent
# Details in all cases: treatment time: 24 h
# [1] = test system: A549-GM130-SQSTM1
# Method in brief: (§1)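 Cells from fifteen gene-edited reporter lines (A549, HepG2 and WPMY1) were treated for 24 h at 0.3, 1, 3 or 9 µM and imaged live, four wells per condition. Features were normalised per well to solvent control wells. A condition deviated if ≥3 of 4 wells passed the 95th percentile of control Euclidean distances and was reproducible if its median replicate Pearson correlation beat the 95th percentile of non-replicates; phenotypic activity needed both.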
# [2] = test system: A549-TUBA1B-RELA
# Method in brief: as §1
# [3] = test system: HepG2-CANX-COX4
# Method in brief: as §1
# [4] = test system: HepG2-ACTB-RAB5A
# Method in brief: as §1
# [5] = test system: WPMY1-TP53BP1-CLTA
# Method in brief: as §1
# [6] = test system: HepG2-TP53BP1-CLTA
# Method in brief: as §1
# [7] = test system: HepG2-GM130-SQSTM1
# Method in brief: as §1
# [8] = test system: A549-ACTB-RAB5A
# Method in brief: as §1
# [9] = test system: A549-CANX-COX4
# Method in brief: as §1
# [10] = test system: A549-TP53BP1-CLTA
# Method in brief: as §1
structure (smiles),measurement,setting,value
COc1ccc(S(=O)(=O)ON=C2C=C(C)C(=O)C(C)=C2)cc1,lowest phenotypically active concentration,[1],9 µM
same,lowest phenotypically active concentration,[2],9 µM
Nc1nnc(Sc2ncc([N+](=O)[O-])s2)s1,lowest phenotypically active concentration,[2],9 µM
O=c1cc(N2CCOCC2)oc2c1ccc1ccccc12,lowest phenotypically active concentration,[1],3 µM
C[C@H](NC(=O)[C@@H](O)c1cc(F)cc(F)c1)C(=O)N[C@@H]1C(=O)N(C)c2ccccc2-c2ccccc21,lowest phenotypically active concentration,[3],1 µM
CO[C@H]1C=CO[C@@]2(C)Oc3c(C)c(O)c4c(O)c(c(/C=N/N5CCN(C)CC5)c(O)c4c3C2=O)NC(=O)C(C)=CC=C[C@H](C)[C@H](O)[C@@H](C)[C@@H](O)[C@@H](C)[C@H](OC(C)=O)[C@@H]1C [Rifampicin],lowest phenotypically active concentration,[1],9 µM
same,lowest phenotypically active concentration,[3],3 µM
"Cc1c(C)c2c(c(C)c1O)CC[C@@](C)(CCC[C@H](C)CCC[C@H](C)CCCC(C)C)O2 [Tocopherol (R,S)]",lowest phenotypically active concentration,[3],3 µM
COCCCOc1ccnc(CS(=O)c2nc3ccccc3[nH]2)c1C (configuration not stated) [rabeprazole],lowest phenotypically active concentration,[4],9 µM
O=c1c(O)c(-c2ccc(O)cc2)oc2cc(O)cc(O)c12 [Kaempferol],lowest phenotypically active concentration,[1],9 µM
same,lowest phenotypically active concentration,[5],9 µM
NS(=O)(=O)c1cc2c(cc1C(F)(F)F)NC(Cc1ccccc1)NS2(=O)=O (configuration not stated) [bendroflumethiazide],lowest phenotypically active concentration,[3],3 µM
Clc1ccc(C(c2ccc(Cl)cc2)[n+]2ccn(CC(OCc3ccc(Cl)cc3Cl)c3ccc(Cl)cc3Cl)c2)cc1 (configuration not stated) [Calmidazolium chloride],lowest phenotypically active concentration,[4],3 µM
C[C@@H]1CN(Cc2ccc(F)cc2)[C@@H](C)CN1C(=O)c1cc2c(C(=O)C(=O)N(C)C)cn(C)c2cc1Cl [SCIO 469 hydrochloride],lowest phenotypically active concentration,[4],9 µM
same,lowest phenotypically active concentration,[3],1 µM
same,lowest phenotypically active concentration,[6],9 µM
Cc1ccc(-n2sc3ccccc3c2=O)cc1,lowest phenotypically active concentration,[3],9 µM
same,lowest phenotypically active concentration,[7],9 µM
CC(C)N(CCCNC(=O)Nc1ccc(C(C)(C)C)cc1)C[C@H]1O[C@@H](n2ccc3c(N)ncnc32)[C@H](O)[C@@H]1O,lowest phenotypically active concentration,[4],9 µM
same,lowest phenotypically active concentration,[7],≤ 0.3 µM
same,lowest phenotypically active concentration,[6],1 µM
CCCCCCCCCCCCC/C=C/[C@H](O)[C@H](N)CO [D-erythro-Sphingosine (synthetic)],lowest phenotypically active concentration,[1],9 µM
CCOc1nc(NC(=O)Cc2cc(OC)ccc2OC)cc(N)c1C#N,lowest phenotypically active concentration,[2],9 µM
CNC(=C[N+](=O)[O-])NCCSCc1ccc(CN(C)C)o1 [ranitidine],lowest phenotypically active concentration,[7],1 µM
Nc1ncnc2c1ncn2[C@@H]1O[C@H](CO)[C@@H](O)[C@H]1O [Adenosine],lowest phenotypically active concentration,[4],9 µM
CC1=C(/C=C/C(C)=C/C=C/C(C)=C/C(=O)O)C(C)(C)CCC1 [isotretinoin],lowest phenotypically active concentration,[3],≤ 0.3 µM
same,lowest phenotypically active concentration,[5],3 µM
CC(C)(C)c1ccc(C(=O)Nc2cn3cc(-n4ccnc4)ccc3n2)cc1,lowest phenotypically active concentration,[4],3 µM
Cc1nc[nH]c1C1CCN(c2nc3cccc4c3n2CCC4=O)CC1,lowest phenotypically active concentration,[6],9 µM
COc1ccc(C[C@@H]2c3cc(OC)c(OC)cc3CC[N@+]2(C)CCC(=O)OCCCCCOC(=O)CC[N@@+]2(C)CCc3cc(OC)c(OC)cc3[C@H]2Cc2ccc(OC)c(OC)c2)cc1OC [Cisatracurium besylate],lowest phenotypically active concentration,[7],9 µM
O=c1cc(-c2ccc(O)cc2)oc2cc(O)cc(O)c12 [Apigenin],lowest phenotypically active concentration,[7],9 µM
same,lowest phenotypically active concentration,[6],9 µM
same,lowest phenotypically active concentration,[5],3 µM
NS(=O)(=O)C#Cc1ccccc1 [pifithrin-mu],lowest phenotypically active concentration,[7],3 µM
C#CCN[C@@H]1CCc2ccccc21 [rasagiline],lowest phenotypically active concentration,[6],9 µM
same,lowest phenotypically active concentration,[5],9 µM
CN(C)CCOC(c1ccccc1)c1ccccc1 [diphenhydramine],lowest phenotypically active concentration,[5],9 µM
Nc1ncnc2c1c(COc1cccc(Cl)c1)nn2C1CCOCC1,lowest phenotypically active concentration,[6],9 µM
CC1(C)CC(=O)c2c(S(C)(=O)=O)sc(Cl)c2C1,lowest phenotypically active concentration,[7],1 µM
O=[N+]([O-])c1cc(Cl)ccc1S(=O)(=O)c1ccccc1,lowest phenotypically active concentration,[7],3 µM
CN/C(=C/[N+](=O)[O-])NCCSCc1csc(CN(C)C)n1 [nizatidine],lowest phenotypically active concentration,[6],1 µM
CCOc1ccc2nc(S(N)(=O)=O)sc2c1 [ethoxzolamide],lowest phenotypically active concentration,[7],9 µM
O=C(Nc1ccccc1)N1CCC(Cc2cnc3ccccc3c2)CC1,lowest phenotypically active concentration,[6],9 µM
NC(=O)c1ccc(I)c([N+](=O)[O-])c1,lowest phenotypically active concentration,[7],9 µM
CC(C)C(=O)Nc1ncc(-c2cc(C(F)F)nn2-c2c(Cl)cccc2Cl)s1,lowest phenotypically active concentration,[8],≤ 0.3 µM
same,lowest phenotypically active concentration,[4],3 µM
same,lowest phenotypically active concentration,[3],9 µM
O=S(c1ccccc1)c1ccc2nnnn2n1 (configuration not stated),lowest phenotypically active concentration,[8],9 µM
COc1cc2nc(N3CCN(C(=O)c4ccco4)CC3)nc(N)c2cc1OC [prazosin],lowest phenotypically active concentration,[3],9 µM
COc1ccc2c3c(c(=O)n(C)c2c1OC)C=CC(C)(C)O3 [Veprisine],lowest phenotypically active concentration,[5],9 µM
Fc1ccc(Cl)cc1-c1nc(Nc2ccncc2)c2nccnc2n1,lowest phenotypically active concentration,[5],9 µM
C=C[C@H]1CN2CC[C@H]1C[C@H]2[C@H](O)c1ccnc2ccc(OC)cc12 [Quinine dihydrochloride],lowest phenotypically active concentration,[8],9 µM
same,lowest phenotypically active concentration,[1],3 µM
COc1ccc(CCN(C)CCCC(C#N)(c2ccc(OC)c(OC)c2)C(C)C)cc1OC (configuration not stated) [verapamil],lowest phenotypically active concentration,[8],9 µM
same,lowest phenotypically active concentration,[1],9 µM
same,lowest phenotypically active concentration,[2],9 µM
CS(=O)(=O)c1ccc(-c2nnc(/C=C/c3nnc(-c4ccc(C#N)cc4)o3)n2-c2ccccc2Cl)nc1,lowest phenotypically active concentration,[5],9 µM
O=C(O)/C(Cc1ccccc1[N+](=O)[O-])=N\Nc1nc(-c2ccc(Cl)c(Cl)c2)cs1,lowest phenotypically active concentration,[5],9 µM
CN1C/C(=C/c2ccc(B(O)O)cc2)C(=O)/C(=C/c2ccc(B(O)O)cc2)C1,lowest phenotypically active concentration,[9],≤ 0.3 µM
same,lowest phenotypically active concentration,[10],≤ 0.3 µM
same,lowest phenotypically active concentration,[4],≤ 0.3 µM
same,lowest phenotypically active concentration,[3],3 µM
same,lowest phenotypically active concentration,[7],3 µM
same,lowest phenotypically active concentration,[6],9 µM
same,lowest phenotypically active concentration,[5],3 µM
Nc1ccn([C@@H]2O[C@H](CO)[C@@H](O)C2(F)F)c(=O)n1 [gemcitabine],lowest phenotypically active concentration,[9],≤ 0.3 µM
same,lowest phenotypically active concentration,[10],≤ 0.3 µM
same,lowest phenotypically active concentration,[4],≤ 0.3 µM
same,lowest phenotypically active concentration,[3],≤ 0.3 µM
same,lowest phenotypically active concentration,[7],≤ 0.3 µM
same,lowest phenotypically active concentration,[6],≤ 0.3 µM
same,lowest phenotypically active concentration,[5],≤ 0.3 µM
Oc1ccc(Nc2nc(-c3ccc(Cl)cc3)cs2)cc1,lowest phenotypically active concentration,[9],3 µM
same,lowest phenotypically active concentration,[10],9 µM
same,lowest phenotypically active concentration,[3],9 µM
same,lowest phenotypically active concentration,[7],9 µM
same,lowest phenotypically active concentration,[5],9 µM
COc1cc2c(NC3CCN(C(C)C)CC3)nc(C3CCCCC3)nc2cc1OCCCN1CCCC1,lowest phenotypically active concentration,[9],3 µM
same,lowest phenotypically active concentration,[10],3 µM
same,lowest phenotypically active concentration,[4],1 µM
same,lowest phenotypically active concentration,[3],3 µM
same,lowest phenotypically active concentration,[7],1 µM
same,lowest phenotypically active concentration,[6],1 µM
same,lowest phenotypically active concentration,[5],1 µM
COc1cc2ncn(-c3cc(OCc4ccccc4C(F)(F)F)c(C(N)=O)s3)c2cc1OC,lowest phenotypically active concentration,[9],1 µM
same,lowest phenotypically active concentration,[10],1 µM
same,lowest phenotypically active concentration,[4],≤ 0.3 µM
same,lowest phenotypically active concentration,[3],≤ 0.3 µM
same,lowest phenotypically active concentration,[7],≤ 0.3 µM
same,lowest phenotypically active concentration,[6],≤ 0.3 µM
same,lowest phenotypically active concentration,[5],1 µM
CCOc1cc(N2CCC(O)CC2)ccc1Nc1ncc2c(n1)N(C)c1ccccc1C(=O)N2C,lowest phenotypically active concentration,[9],9 µM
same,lowest phenotypically active concentration,[10],9 µM
same,lowest phenotypically active concentration,[4],3 µM
same,lowest phenotypically active concentration,[3],3 µM
same,lowest phenotypically active concentration,[7],3 µM
same,lowest phenotypically active concentration,[6],9 µM
same,lowest phenotypically active concentration,[5],3 µM
CCN1CCN(C(c2cccnc2)c2cc(Cl)c3cccnc3c2O)CC1 (configuration not stated),lowest phenotypically active concentration,[9],3 µM
same,lowest phenotypically active concentration,[10],3 µM
same,lowest phenotypically active concentration,[4],9 µM
same,lowest phenotypically active concentration,[3],9 µM
same,lowest phenotypically active concentration,[7],9 µM
same,lowest phenotypically active concentration,[6],9 µM
same,lowest phenotypically active concentration,[5],9 µM
COc1cc([C@@H]2c3cc4c(cc3[C@@H](O[C@@H]3O[C@@H]5CO[C@@H](C)O[C@H]5[C@H](O)[C@H]3O)[C@H]3COC(=O)[C@H]23)OCO4)cc(OC)c1O [etoposide],lowest phenotypically active concentration,[9],1 µM
same,lowest phenotypically active concentration,[10],≤ 0.3 µM
same,lowest phenotypically active concentration,[4],1 µM
same,lowest phenotypically active concentration,[3],1 µM
same,lowest phenotypically active concentration,[7],1 µM
same,lowest phenotypically active concentration,[6],≤ 0.3 µM
same,lowest phenotypically active concentration,[5],1 µM
Nc1cc(C(F)(F)F)c(-c2cc(N3CCOCC3)nc(N3CCOCC3)n2)cn1 [buparlisib],lowest phenotypically active concentration,[9],1 µM
same,lowest phenotypically active concentration,[10],1 µM
same,lowest phenotypically active concentration,[4],1 µM
same,lowest phenotypically active concentration,[3],1 µM
same,lowest phenotypically active concentration,[7],3 µM
same,lowest phenotypically active concentration,[6],3 µM
same,lowest phenotypically active concentration,[5],3 µM
CCN(CC)CCCC(C)Nc1ccnc2cc(Cl)ccc12 (configuration not stated) [chloroquine],lowest phenotypically active concentration,[10],9 µM
same,lowest phenotypically active concentration,[4],3 µM
same,lowest phenotypically active concentration,[3],9 µM
same,lowest phenotypically active concentration,[7],3 µM
same,lowest phenotypically active concentration,[6],9 µM
same,lowest phenotypically active concentration,[5],9 µM
O=c1[nH]cc(F)c(=O)[nH]1 [5-Fluorouracil],lowest phenotypically active concentration,[9],3 µM
same,lowest phenotypically active concentration,[10],9 µM
same,lowest phenotypically active concentration,[4],3 µM
same,lowest phenotypically active concentration,[3],3 µM
same,lowest phenotypically active concentration,[7],3 µM
same,lowest phenotypically active concentration,[6],3 µM
same,lowest phenotypically active concentration,[5],9 µM
N#Cc1c(NC(=O)c2cccc3ccccc23)sc2c1CCCC2,lowest phenotypically active concentration,[9],≤ 0.3 µM
same,lowest phenotypically active concentration,[10],≤ 0.3 µM
same,lowest phenotypically active concentration,[4],≤ 0.3 µM
same,lowest phenotypically active concentration,[3],≤ 0.3 µM
same,lowest phenotypically active concentration,[7],≤ 0.3 µM
same,lowest phenotypically active concentration,[6],≤ 0.3 µM
same,lowest phenotypically active concentration,[5],≤ 0.3 µM
Cc1c2oc3c(C)ccc(C(=O)NC4C(=O)NC(C(C)C)C(=O)N5CCCC5C(=O)N(C)CC(=O)N(C)C(C(C)C)C(=O)OC4C)c3nc-2c(C(=O)NC2C(=O)NC(C(C)C)C(=O)N3CCCC3C(=O)N(C)CC(=O)N(C)C(C(C)C)C(=O)OC2C)c(N)c1=O (configuration not stated) [Actinomycin D],lowest phenotypically active concentration,[9],≤ 0.3 µM
same,lowest phenotypically active concentration,[10],≤ 0.3 µM
same,lowest phenotypically active concentration,[4],≤ 0.3 µM
same,lowest phenotypically active concentration,[3],≤ 0.3 µM
same,lowest phenotypically active concentration,[7],≤ 0.3 µM
same,lowest phenotypically active concentration,[6],≤ 0.3 µM
same,lowest phenotypically active concentration,[5],≤ 0.3 µM
C/C(=C/c1ccc(C(=O)O)cc1)c1ccc2c(c1)C(C)(C)CCC2(C)C,lowest phenotypically active concentration,[5],3 µM
